Results filed as inconclusive are left out. Calls of active or inactive are those of the source. Calls come from the whole dose curve; as a rule, active = well fitted curve in the direction sought with a large enough effect; inconclusive = small, poorly fitted or top-dose-only effect, or another doubt; inactive = no such curve, though single readings can be large; an effect the other way counts as inactive or inconclusive.
Experiments:
[1] = Quantitative High-Throughput drug screen in 47 multiple myeloma cell lines against the NCATS MIPE library collection: KMS26_JCRB cell viability assay (AID 1918975); note: nearly all actives have a fitted effect of over 45% in size
Procedure, shortened: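 Myeloma cells (500 per well) were exposed to MIPE 4.0 compounds by pin transfer and incubated 48 hours at 37C, 5% CO2. Viability was read as ATP by CellTiter-Glo luminescence, normalised to DMSO (100%) and media-only (0%) wells.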

[2] = Quantitative High-Throughput drug screen in 47 multiple myeloma cell lines against the NCATS MIPE library collection: MMM1_PLB cell viability assay (AID 1918976); note: nearly all actives have a fitted effect of over 35% in size
Procedure, shortened: (§1)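 Plated at 500 cells per well, myeloma lines received MIPE 4.0 compounds by pin tool. Following 48 h culture at 37 °C, CellTiter-Glo luminescence gave viability relative to DMSO and media-only controls.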

[3] = Quantitative High-Throughput drug screen in 47 multiple myeloma cell lines against the NCATS MIPE library collection: MOLP8_DSMZ cell viability assay (AID 1918977); note: nearly all actives have a fitted effect of over 45% in size
Procedure, shortened: as §1

[4] = Quantitative High-Throughput drug screen in 47 multiple myeloma cell lines against the NCATS MIPE library collection: OCIMY1_PLB cell viability assay (AID 1918979); note: nearly all actives have a fitted effect of over 35% in size
Procedure, shortened: as §1

[5] = Quantitative High-Throughput drug screen in 47 multiple myeloma cell lines against the NCATS MIPE library collection: MM1S_ATCC cell viability assay (AID 1918980); note: nearly all actives have a fitted effect of over 45% in size
Procedure, shortened: as §1

[6] = Quantitative High-Throughput drug screen in 47 multiple myeloma cell lines against the NCATS MIPE library collection: MM1R_ATCC cell viability assay (AID 1918981); note: nearly all actives have a fitted effect of over 35% in size
Procedure, shortened: as §1

[7] = Quantitative High-Throughput drug screen in 47 multiple myeloma cell lines against the NCATS MIPE library collection: KMS28PE_JCRB cell viability assay (AID 1918983); note: nearly all actives have a fitted effect of over 35% in size
Procedure, shortened: as §1

[8] = Quantitative High-Throughput drug screen in 47 multiple myeloma cell lines against the NCATS MIPE library collection: KMS34_JCRB cell viability assay (AID 1918985); note: nearly all actives have a fitted effect of over 40% in size
Procedure, shortened: as §1

[9] = Quantitative High-Throughput drug screen in 47 multiple myeloma cell lines against the NCATS MIPE library collection: OCIMY7_PLB cell viability assay (AID 1918987); note: nearly all actives have a fitted effect of over 65% in size
Procedure, shortened: as §1

[10] = Quantitative High-Throughput drug screen in 47 multiple myeloma cell lines against the NCATS MIPE library collection: OCIMY5_PLB cell viability assay (AID 1918988); note: nearly all actives have a fitted effect of over 65% in size
Procedure, shortened: as §1

[11] = Quantitative High-Throughput drug screen in 47 multiple myeloma cell lines against the NCATS MIPE library collection: SKMM1_PLB cell viability assay (AID 1919863); settings: SKMM1 myeloma viability, CellTiter-Glo ATP, 48 h; viability: active compounds read low; note: nearly all actives have a fitted effect of over 35% in size
Procedure, shortened: as §1

[12] = Quantitative High-Throughput drug screen in 47 multiple myeloma cell lines against the NCATS MIPE library collection: U266_ATCC cell viability assay (AID 1919864); note: nearly all actives have a fitted effect of over 35% in size
Procedure, shortened: as §1

[13] = Quantitative High-Throughput drug screen in 47 multiple myeloma cell lines against the NCATS MIPE library collection: NCIH929_DSMZ cell viability assay (AID 1918978); note: nearly all actives have a fitted effect of over 35% in size
Procedure, shortened: as §1

[14] = Quantitative High-Throughput drug screen in 47 multiple myeloma cell lines against the NCATS MIPE library collection: OPM1_PLB cell viability assay (AID 1918989); note: nearly all actives have a fitted effect of over 40% in size
Procedure, shortened: as §1

[15] = Quantitative High-Throughput drug screen in 47 multiple myeloma cell lines against the NCATS MIPE library collection: XG6_PLB cell viability assay (AID 1919865); note: nearly all actives have a fitted effect of over 40% in size
Procedure, shortened: as §1

[16] = Quantitative High-Throughput drug screen in 47 multiple myeloma cell lines against the NCATS MIPE library collection: XG1_PLB cell viability assay (AID 1919866); note: nearly all actives have a fitted effect of over 35% in size
Procedure, shortened: as §1

[17] = Quantitative High-Throughput drug screen in 47 multiple myeloma cell lines against the NCATS MIPE library collection: VP6_DJ cell viability assay (AID 1919867); note: nearly all actives have a fitted effect of over 40% in size
Procedure, shortened: as §1

[18] = Quantitative High-Throughput drug screen in 47 multiple myeloma cell lines against the NCATS MIPE library collection: LP1_DSMZ cell viability assay (AID 1918982); note: nearly all actives have a fitted effect of over 35% in size
Procedure, shortened: as §1

[19] = Quantitative High-Throughput drug screen in 47 multiple myeloma cell lines against the NCATS MIPE library collection: L363_DSMZ cell viability assay (AID 1918984); note: nearly all actives have a fitted effect of over 40% in size
Procedure, shortened: as §1

Measured: Potency
Potency is the fitted concentration of half-maximal effect.

Cn1c(=O)n(-c2ccc(C(C)(C)C#N)cc2)c2c3cc(-c4cnc5ccccc5c4)ccc3ncc21
active: [1] 0.209 µM | [2] 0.209 µM | [3] 0.0166 µM | [4] 0.0662 µM | [5] 0.296 µM | [6] 0.118 µM | [7] 0.0526 µM | [8] 0.0132 µM | [9] 1.48 µM | [10] 0.743 µM | [11] 0.0332 µM | [12] 4.18 µM

CN(C)CCCN=c1c2ccccc2n(C)c2[nH]c(=O)n(C)c(=O)c12
active: [1] 26.4 µM | [2] 16.6 µM | [3] 6.62 µM | [13] 11.8 µM | [5] 3.72 µM | [6] 18.7 µM | [7] 16.6 µM | [8] 18.7 µM | [14] 6.62 µM | [11] 14.8 µM | [12] 8.33 µM | [15] 5.9 µM | [16] 14.8 µM | [17] 14.8 µM

COc1cc(-c2nn(C3CCC(N4CCN(C(C)=O)CC4)CC3)c3ncnc(N)c23)ccc1NC(=O)c1cc2ccccc2n1C (centres undefined)
active: [1] 14.8 µM | [2] 16.6 µM | [3] 10.5 µM | [4] 7.43 µM | [5] 5.9 µM | [6] 5.9 µM | [7] 14.8 µM | [8] 6.62 µM | [14] 2.64 µM | [11] 14.8 µM | [15] 1.66 µM | [16] 0.332 µM | [17] 6.62 µM

CN1CCN(Cc2ccc(NC(=O)Nc3ccc(Oc4cc(NC(=O)C5CC5)ncn4)cc3)cc2C(F)(F)F)CC1
active: [1] 0.418 µM | [2] 0.372 µM | [13] 0.132 µM | [4] 1.18 µM | [5] 0.332 µM | [6] 0.332 µM | [18] 0.372 µM | [7] 0.372 µM | [8] 0.332 µM | [9] 0.526 µM | [10] 0.332 µM | [14] 0.166 µM | [11] 0.332 µM | [12] 0.418 µM | [15] 0.148 µM | [16] 0.187 µM | [17] 0.0935 µM
inactive: [19]

CCOC(=O)C1=C(C)NC2=C(C(=O)CC(C)(C)C2)C1c1ccc(-c2ccccc2)cc1 (centres undefined)
active: [1] 16.6 µM | [2] 23.5 µM | [3] 16.6 µM | [13] 20.9 µM | [5] 23.5 µM | [8] 18.7 µM | [9] 3.72 µM | [14] 16.6 µM | [11] 23.5 µM | [12] 26.4 µM

CC(C)c1cnn2c(NCc3ccccc3)cc(N[C@@H](CO)[C@H](O)CO)nc12
active: [1] 0.296 µM | [2] 0.332 µM | [13] 0.166 µM | [4] 0.418 µM | [5] 0.235 µM | [6] 0.235 µM | [18] 0.264 µM | [7] 0.296 µM | [19] 0.148 µM | [9] 0.235 µM | [10] 0.235 µM | [14] 0.235 µM | [11] 0.372 µM | [12] 0.296 µM | [15] 0.235 µM | [16] 0.264 µM | [17] 0.187 µM

CC1(C)CC(=O)c2c(C(F)(F)F)nn(-c3ccc(C(N)=O)c(NC4CCC(OC(=O)CN)CC4)c3)c2C1 (centres undefined)
active: [1] 0.187 µM | [2] 0.418 µM | [3] 0.148 µM | [4] 0.469 µM | [5] 0.209 µM | [6] 0.209 µM | [7] 0.235 µM | [19] 0.0833 µM | [9] 0.0833 µM | [10] 0.187 µM | [14] 0.166 µM | [11] 0.264 µM | [12] 0.166 µM | [15] 0.296 µM | [16] 0.0833 µM | [17] 0.166 µM

O=C(CCCCCCC(=O)Nc1ccc([C@H]2O[C@@H](CSc3nc(-c4ccccc4)c(-c4ccccc4)o3)C[C@@H](c3ccc(CO)cc3)O2)cc1)NO
active: [1] 23.5 µM | [2] 13.2 µM | [13] 9.35 µM | [4] 18.7 µM | [5] 9.35 µM | [6] 16.6 µM | [18] 11.8 µM | [7] 16.6 µM | [8] 6.62 µM | [9] 8.33 µM | [10] 11.8 µM | [14] 8.33 µM | [11] 23.5 µM | [12] 13.2 µM | [15] 14.8 µM | [16] 10.5 µM | [17] 7.43 µM

Nc1nccc(Oc2ccc(NC(=O)c3c[nH]cc(-c4ccc(F)cc4)c3=O)cc2F)c1Cl
active: [1] 33.2 µM | [2] 23.5 µM | [3] 20.9 µM | [13] 20.9 µM | [5] 1.18 µM | [6] 2.35 µM | [18] 18.7 µM | [7] 37.2 µM | [9] 18.7 µM | [10] 26.4 µM | [14] 23.5 µM | [11] 23.5 µM | [12] 20.9 µM | [15] 16.6 µM | [16] 18.7 µM | [17] 16.6 µM

CN1CCN(c2cc(C(=O)Nc3ccc4c(c3)-c3c(c(C(N)=O)nn3-c3ccc(F)cc3)CC4)c(Cl)cn2)CC1
active: [1] 10.5 µM | [3] 26.4 µM | [13] 0.743 µM | [4] 26.4 µM | [5] 3.32 µM | [6] 20.9 µM | [18] 23.5 µM | [7] 23.5 µM | [19] 4.18 µM | [9] 0.187 µM | [10] 2.96 µM | [14] 9.35 µM | [11] 26.4 µM | [12] 2.96 µM | [16] 3.32 µM | [17] 2.96 µM

Reference: PubChem BioAssay (NCATS)
